{
  "source": "paper PMC7862700",
  "about": "“An all-to-all approach to the identification of sequence-specific readers for epigenetic DNA modifications on cytosine”",
  "experiment_in_all_cases": "DAPPL (digital affinity profiling via proximity ligation, sequencing); 10 mM Tris-HCl pH 7.5, 50 mM NaCl, 1 mM DTT, 4% glycerol, room temperature, 30 min; GST-TFs on glutathione beads, 16-mer random dsDNA library, 0.1% formaldehyde crosslink after washing; high values mean tight binding",
  "settings_in_all_cases": "protein: recombinant; tags: N-terminal GST; dsDNA, one strand shown",
  "key": {"[1]": {"target": "T1, FLI1 (Homo sapiens, UniProt Q01543 1-452)", "T1 sequence": "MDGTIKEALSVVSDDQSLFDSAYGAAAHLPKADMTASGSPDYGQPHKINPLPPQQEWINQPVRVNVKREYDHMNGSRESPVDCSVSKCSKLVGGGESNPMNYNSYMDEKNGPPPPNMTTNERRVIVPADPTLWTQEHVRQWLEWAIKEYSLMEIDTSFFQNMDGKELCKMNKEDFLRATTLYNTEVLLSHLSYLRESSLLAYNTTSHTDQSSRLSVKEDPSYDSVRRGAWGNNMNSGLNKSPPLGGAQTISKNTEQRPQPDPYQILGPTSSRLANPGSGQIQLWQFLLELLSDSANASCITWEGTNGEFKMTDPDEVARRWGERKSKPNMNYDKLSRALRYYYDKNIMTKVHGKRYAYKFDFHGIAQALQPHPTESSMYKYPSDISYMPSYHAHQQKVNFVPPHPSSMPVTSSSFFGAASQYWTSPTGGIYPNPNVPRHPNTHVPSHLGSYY", "in_short": "(§1)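 Yeast served to express human transcription factors as GST fusions, which were then captured on glutathione beads and labelled with DNA barcodes. Pooled with a tag-only sample, they were incubated with 200 nmole of a 16-mer random double-stranded DNA library for 30 min at room temperature in Tris/NaCl/DTT/glycerol buffer, washed, crosslinked with 0.1% formaldehyde, ligated by proximity, amplified by PCR and sequenced. Dividing each hexamer's read frequency for a factor by its frequency for the tag-only sample gives the binding signal.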"}, "[2]": {"target": "T2, ELK1 (Homo sapiens, UniProt P19419 1-428)", "T2 sequence": "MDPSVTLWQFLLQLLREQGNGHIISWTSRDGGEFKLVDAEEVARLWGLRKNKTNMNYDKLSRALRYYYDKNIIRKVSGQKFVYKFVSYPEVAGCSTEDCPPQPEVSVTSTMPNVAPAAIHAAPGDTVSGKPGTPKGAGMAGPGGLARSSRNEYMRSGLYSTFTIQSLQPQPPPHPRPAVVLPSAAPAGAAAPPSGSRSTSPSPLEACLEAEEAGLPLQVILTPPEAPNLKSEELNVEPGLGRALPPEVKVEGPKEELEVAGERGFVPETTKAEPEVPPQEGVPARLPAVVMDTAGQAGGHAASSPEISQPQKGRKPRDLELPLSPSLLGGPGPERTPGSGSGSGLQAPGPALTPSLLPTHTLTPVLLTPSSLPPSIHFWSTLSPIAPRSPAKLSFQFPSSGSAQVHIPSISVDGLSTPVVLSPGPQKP", "in_short": "as §1"}, "[3]": {"target": "T3, GABPA (Homo sapiens, UniProt Q06546 1-454)", "T3 sequence": "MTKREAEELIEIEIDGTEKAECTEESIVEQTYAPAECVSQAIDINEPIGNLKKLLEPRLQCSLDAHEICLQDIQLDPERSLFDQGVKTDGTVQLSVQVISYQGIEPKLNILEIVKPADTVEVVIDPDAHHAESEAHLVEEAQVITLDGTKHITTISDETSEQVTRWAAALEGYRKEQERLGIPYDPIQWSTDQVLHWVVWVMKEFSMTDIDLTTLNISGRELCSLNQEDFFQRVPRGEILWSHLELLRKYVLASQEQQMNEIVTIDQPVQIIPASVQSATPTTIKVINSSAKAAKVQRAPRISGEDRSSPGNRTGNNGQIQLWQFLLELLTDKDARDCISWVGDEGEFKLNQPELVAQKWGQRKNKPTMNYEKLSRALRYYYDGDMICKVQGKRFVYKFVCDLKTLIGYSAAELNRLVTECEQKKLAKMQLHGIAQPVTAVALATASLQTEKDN", "in_short": "as §1"}, "[4]": {"target": "T4, ERG (Homo sapiens, UniProt P11308 1-479)", "T4 sequence": "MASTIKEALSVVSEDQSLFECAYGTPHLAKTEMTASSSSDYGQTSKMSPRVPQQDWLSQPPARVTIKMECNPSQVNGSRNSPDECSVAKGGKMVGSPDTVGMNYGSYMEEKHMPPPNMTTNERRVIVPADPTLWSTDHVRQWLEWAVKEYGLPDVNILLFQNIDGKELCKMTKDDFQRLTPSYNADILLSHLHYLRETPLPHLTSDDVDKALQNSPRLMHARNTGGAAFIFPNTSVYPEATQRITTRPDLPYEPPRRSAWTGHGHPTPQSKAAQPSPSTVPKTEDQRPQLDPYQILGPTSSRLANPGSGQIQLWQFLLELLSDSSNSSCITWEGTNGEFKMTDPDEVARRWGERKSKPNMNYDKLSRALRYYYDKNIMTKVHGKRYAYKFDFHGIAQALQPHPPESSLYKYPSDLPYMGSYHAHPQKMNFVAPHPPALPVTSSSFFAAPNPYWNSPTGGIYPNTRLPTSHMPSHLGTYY", "in_short": "as §1"}, "[5]": {"target": "ELF1 (Homo sapiens, UniProt P32519 1-619)", "sequence (P32519 whole entry)": "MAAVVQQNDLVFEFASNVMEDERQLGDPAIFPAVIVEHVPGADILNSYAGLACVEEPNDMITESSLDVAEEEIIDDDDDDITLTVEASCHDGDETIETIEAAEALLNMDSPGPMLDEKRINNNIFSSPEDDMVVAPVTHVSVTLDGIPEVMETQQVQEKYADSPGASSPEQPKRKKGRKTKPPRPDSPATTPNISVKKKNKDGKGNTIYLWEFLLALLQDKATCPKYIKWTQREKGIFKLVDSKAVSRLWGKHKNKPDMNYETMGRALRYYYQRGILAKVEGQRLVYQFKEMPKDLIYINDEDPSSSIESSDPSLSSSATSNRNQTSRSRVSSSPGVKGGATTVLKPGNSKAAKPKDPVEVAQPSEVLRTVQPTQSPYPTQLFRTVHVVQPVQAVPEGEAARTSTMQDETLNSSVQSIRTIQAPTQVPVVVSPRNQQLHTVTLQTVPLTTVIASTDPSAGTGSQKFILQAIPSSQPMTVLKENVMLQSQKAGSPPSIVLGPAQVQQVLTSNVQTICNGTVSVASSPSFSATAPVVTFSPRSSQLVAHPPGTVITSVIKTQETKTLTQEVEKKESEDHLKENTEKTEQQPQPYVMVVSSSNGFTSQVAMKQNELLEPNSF", "in_short": "as §1"}, "[6]": {"target": "SPIB (Homo sapiens, UniProt Q01892 1-262)", "sequence (Q01892 whole entry)": "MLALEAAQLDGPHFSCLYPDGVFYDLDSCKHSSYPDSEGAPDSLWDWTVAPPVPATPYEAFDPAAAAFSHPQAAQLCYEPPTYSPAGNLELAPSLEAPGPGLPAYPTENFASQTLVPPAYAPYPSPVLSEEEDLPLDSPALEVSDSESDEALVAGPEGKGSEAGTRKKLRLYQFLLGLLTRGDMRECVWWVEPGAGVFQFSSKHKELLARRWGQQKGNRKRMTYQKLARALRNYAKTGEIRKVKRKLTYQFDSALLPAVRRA", "in_short": "as §1"}, "[7]": {"target": "ELF4 (Homo sapiens, UniProt Q99607 1-663)", "sequence (Q99607 whole entry)": "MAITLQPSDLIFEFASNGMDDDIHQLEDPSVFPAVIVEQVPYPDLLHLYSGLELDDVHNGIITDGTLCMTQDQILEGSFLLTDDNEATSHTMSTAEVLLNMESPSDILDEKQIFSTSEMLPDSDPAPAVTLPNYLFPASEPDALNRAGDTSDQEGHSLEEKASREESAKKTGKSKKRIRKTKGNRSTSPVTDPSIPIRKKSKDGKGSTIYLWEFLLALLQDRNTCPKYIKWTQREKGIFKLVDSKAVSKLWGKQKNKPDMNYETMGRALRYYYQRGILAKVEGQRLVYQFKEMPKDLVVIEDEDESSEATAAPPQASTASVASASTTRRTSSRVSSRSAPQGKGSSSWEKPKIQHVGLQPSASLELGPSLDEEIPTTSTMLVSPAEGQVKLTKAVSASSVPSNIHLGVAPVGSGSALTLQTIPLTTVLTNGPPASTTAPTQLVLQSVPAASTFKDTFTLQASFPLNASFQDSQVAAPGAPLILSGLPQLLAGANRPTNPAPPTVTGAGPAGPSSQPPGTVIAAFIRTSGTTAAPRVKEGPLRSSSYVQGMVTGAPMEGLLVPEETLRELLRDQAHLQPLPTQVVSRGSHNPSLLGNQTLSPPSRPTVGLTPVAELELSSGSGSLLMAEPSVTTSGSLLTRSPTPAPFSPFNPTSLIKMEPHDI", "in_short": "as §1"}, "[8]": {"target": "T5, ETV2 (Homo sapiens, UniProt O00321 1-342)", "T5 sequence": "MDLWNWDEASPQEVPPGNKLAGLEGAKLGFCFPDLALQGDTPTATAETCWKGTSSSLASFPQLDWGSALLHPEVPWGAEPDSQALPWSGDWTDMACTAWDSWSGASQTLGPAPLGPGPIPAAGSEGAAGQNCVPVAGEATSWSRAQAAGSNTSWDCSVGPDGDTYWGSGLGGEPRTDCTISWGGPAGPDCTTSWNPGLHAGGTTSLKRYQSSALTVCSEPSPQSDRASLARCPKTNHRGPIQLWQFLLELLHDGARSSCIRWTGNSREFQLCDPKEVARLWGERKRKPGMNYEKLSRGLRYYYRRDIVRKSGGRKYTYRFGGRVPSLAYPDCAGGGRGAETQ", "in_short": "as §1"}, "[9]": {"target": "T6, ELF3 (Homo sapiens, UniProt P78545 1-371)", "T6 sequence": "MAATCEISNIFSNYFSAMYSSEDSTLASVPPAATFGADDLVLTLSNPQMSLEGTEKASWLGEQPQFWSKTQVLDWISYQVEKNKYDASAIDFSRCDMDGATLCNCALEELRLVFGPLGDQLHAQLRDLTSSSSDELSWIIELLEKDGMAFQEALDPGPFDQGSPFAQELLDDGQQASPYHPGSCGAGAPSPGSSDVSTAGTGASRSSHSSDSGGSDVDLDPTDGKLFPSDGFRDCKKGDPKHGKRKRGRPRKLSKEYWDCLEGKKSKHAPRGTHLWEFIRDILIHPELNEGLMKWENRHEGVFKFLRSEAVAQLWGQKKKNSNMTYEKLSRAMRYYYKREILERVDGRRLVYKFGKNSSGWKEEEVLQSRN", "in_short": "as §1"}, "[10]": {"target": "ETV1 (Homo sapiens, UniProt P50549 1-477)", "sequence (P50549 whole entry)": "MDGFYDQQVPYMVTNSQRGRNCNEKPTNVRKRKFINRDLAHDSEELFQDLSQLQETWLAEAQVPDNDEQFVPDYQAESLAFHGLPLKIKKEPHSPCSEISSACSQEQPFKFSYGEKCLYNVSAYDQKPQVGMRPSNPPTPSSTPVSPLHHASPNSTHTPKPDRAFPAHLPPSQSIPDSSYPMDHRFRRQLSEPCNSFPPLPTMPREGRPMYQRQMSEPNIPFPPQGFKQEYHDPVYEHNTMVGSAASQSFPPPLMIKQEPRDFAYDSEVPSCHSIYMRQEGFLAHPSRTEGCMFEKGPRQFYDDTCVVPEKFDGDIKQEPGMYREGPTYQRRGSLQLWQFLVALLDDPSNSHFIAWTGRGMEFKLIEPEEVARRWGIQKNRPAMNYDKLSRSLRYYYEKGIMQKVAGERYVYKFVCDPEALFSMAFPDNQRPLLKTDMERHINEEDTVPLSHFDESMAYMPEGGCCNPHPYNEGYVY", "in_short": "as §1"}, "[11]": {"target": "T7, ETV3L (Homo sapiens, UniProt Q6ZN32 1-361)", "T7 sequence": "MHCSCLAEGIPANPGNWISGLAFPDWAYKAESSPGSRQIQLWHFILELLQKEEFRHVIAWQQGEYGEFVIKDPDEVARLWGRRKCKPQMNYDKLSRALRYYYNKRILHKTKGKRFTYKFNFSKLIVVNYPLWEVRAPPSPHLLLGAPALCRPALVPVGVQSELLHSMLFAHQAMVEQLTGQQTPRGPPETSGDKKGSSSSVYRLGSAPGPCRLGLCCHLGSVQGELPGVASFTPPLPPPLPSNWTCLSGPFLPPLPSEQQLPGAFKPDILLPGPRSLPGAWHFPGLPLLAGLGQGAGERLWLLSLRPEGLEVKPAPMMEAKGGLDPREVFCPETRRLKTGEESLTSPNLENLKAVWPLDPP", "in_short": "as §1"}, "[12]": {"target": "T8, ETS2 (Homo sapiens, UniProt P15036 1-469)", "T8 sequence": "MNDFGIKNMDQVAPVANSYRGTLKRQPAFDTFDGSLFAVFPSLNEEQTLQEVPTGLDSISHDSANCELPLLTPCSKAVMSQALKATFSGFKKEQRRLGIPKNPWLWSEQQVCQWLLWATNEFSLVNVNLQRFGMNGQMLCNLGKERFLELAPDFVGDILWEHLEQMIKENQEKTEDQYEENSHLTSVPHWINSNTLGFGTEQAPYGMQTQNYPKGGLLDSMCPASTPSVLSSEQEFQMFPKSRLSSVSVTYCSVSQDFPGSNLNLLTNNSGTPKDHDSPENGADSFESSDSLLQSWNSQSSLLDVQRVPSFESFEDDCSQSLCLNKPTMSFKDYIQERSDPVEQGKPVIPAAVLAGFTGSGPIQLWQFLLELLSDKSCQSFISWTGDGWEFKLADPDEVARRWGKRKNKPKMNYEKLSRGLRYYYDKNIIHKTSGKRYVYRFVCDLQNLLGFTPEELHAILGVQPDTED", "in_short": "as §1"}, "[13]": {"target": "T9, ETV7 (Homo sapiens, UniProt Q9Y603 1-341)", "T9 sequence": "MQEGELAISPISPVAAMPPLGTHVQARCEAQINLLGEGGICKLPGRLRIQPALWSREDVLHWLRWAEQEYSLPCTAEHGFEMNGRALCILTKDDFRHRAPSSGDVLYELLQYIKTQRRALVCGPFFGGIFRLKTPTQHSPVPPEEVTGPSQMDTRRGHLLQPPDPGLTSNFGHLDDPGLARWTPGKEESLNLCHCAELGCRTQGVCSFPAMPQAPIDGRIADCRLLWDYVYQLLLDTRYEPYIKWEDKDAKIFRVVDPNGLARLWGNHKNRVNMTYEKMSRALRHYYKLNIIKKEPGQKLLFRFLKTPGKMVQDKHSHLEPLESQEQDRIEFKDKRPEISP", "in_short": "as §1"}, "[14]": {"target": "T10, ETV3 (Homo sapiens, UniProt P41162-2 1-143)", "T10 sequence": "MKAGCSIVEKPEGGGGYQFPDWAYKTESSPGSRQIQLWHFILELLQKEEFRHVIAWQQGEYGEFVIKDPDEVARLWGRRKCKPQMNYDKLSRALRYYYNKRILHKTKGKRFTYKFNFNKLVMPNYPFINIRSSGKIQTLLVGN", "in_short": "as §1"}, "[15]": {"target": "ETV6 (Homo sapiens, UniProt P41212 1-452)", "sequence (P41212 whole entry)": "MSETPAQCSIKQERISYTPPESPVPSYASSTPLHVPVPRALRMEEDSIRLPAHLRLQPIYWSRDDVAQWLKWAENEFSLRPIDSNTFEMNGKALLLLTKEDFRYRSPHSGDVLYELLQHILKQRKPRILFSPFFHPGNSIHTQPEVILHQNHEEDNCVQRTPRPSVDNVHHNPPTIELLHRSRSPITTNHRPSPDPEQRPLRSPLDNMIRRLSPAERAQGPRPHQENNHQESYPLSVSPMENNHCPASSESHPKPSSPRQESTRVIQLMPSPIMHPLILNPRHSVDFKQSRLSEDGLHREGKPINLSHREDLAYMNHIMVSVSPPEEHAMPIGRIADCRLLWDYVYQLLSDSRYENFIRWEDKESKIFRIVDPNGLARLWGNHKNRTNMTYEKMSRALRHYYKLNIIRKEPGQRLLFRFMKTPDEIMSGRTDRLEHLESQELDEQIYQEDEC", "in_short": "as §1"}},
  "data": [
    {"sequence": "TCAGAT", "values": [
      {"measurement": "binding signal", "setting": "[1]", "value": "1.01 fold enrichment (6-mer frequency, TF over GST control)"},
      {"measurement": "binding signal", "setting": "[2]", "value": "1.05 fold enrichment (6-mer frequency, TF over GST control)"},
      {"measurement": "binding signal", "setting": "[3]", "value": "1.03 fold enrichment (6-mer frequency, TF over GST control)"},
      {"measurement": "binding signal", "setting": "[4]", "value": "1.06 fold enrichment (6-mer frequency, TF over GST control)"},
      {"measurement": "binding signal", "setting": "[5]", "value": "1.04 fold enrichment (6-mer frequency, TF over GST control)"},
      {"measurement": "binding signal", "setting": "[6]", "value": "1.02 fold enrichment (6-mer frequency, TF over GST control)"},
      {"measurement": "binding signal", "setting": "[7]", "value": "1.02 fold enrichment (6-mer frequency, TF over GST control)"},
      {"measurement": "binding signal", "setting": "[8]", "value": "1.08 fold enrichment (6-mer frequency, TF over GST control)"},
      {"measurement": "binding signal", "setting": "[9]", "value": "1.08 fold enrichment (6-mer frequency, TF over GST control)"},
      {"measurement": "binding signal", "setting": "[10]", "value": "1.05 fold enrichment (6-mer frequency, TF over GST control)"},
      {"measurement": "binding signal", "setting": "[11]", "value": "1 fold enrichment (6-mer frequency, TF over GST control)"},
      {"measurement": "binding signal", "setting": "[12]", "value": "1.02 fold enrichment (6-mer frequency, TF over GST control)"},
      {"measurement": "binding signal", "setting": "[13]", "value": "1.03 fold enrichment (6-mer frequency, TF over GST control)"},
      {"measurement": "binding signal", "setting": "[14]", "value": "1.02 fold enrichment (6-mer frequency, TF over GST control)"},
      {"measurement": "binding signal", "setting": "[15]", "value": "1.08 fold enrichment (6-mer frequency, TF over GST control)"}
    ]}
  ]
}
